This is one part of a sample in which hits are shown more often than they occur.
Dicer inh: blocks human Dicer maturation of pre-miR-21; cat-ELCCA pre-miR-21 Dicer processing, chemiluminescence; hits give high values; Q9UPY3; z-score at 25 µM; 47,000 tested, 6% active; in the data active = z-score above about 3, passing the limit was not always enough;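 also: higher signal means more uncleaved substrate so more Dicer inhibition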
A number is an active result; 0 = inactive.

SMILES	Dicer inh
COc1ccc(C)cc1NC(c1cccnc1)c1ccc2cccnc2c1O (stereo not given)	0
CC(C)n1c(CO)nc2ccccc21	0
COc1cc2c(cc1OC)C(C)N(C(=O)c1ccno1)CC2 (stereo not given)	0
S=c1[nH]nc(-c2ccncc2)n1Cc1ccccc1	0
CC(C)(C)C1CCc2c(sc(NC(=O)CCC(=O)O)c2C(=O)Nc2ccccc2Cl)C1 (stereo not given)	0
O=[N+]([O-])c1cc(S(=O)(=O)N2CCc3ccccc3C2)ccc1N1CCc2ccccc2C1	0
O=S(=O)(c1ccc(Br)cc1)N1CCN(C/C=C/c2ccccc2)CC1	0
CCc1ccc(N=c2ssc(SC)c2-c2ccccc2)cc1	0
O=C(COc1ccc(Cl)cc1)N1CCN(Cc2ccc3c(c2)OCO3)CC1	0
Cc1ccc(C(=O)N2CCN(C(=O)CSc3nnc(N)s3)C2)cc1	0
Cc1cc(N2CCOCC2)n2c(nc3ccccc32)c1C#N	0
Cc1ccc(C)n1-c1cc(C(=O)O)cc(C(=O)O)c1	11
CN(C)/C=N/c1nc(Sc2ccc([N+](=O)[O-])cn2)n(C)n1	0
CCc1cccc(CC)c1NC(=S)NN	3.07
Fc1cc(Cl)ccc1CSc1nc2ncccc2[nH]1	0
CCCN1C(=O)C(=O)c2cc(Br)ccc21	0
CCc1ccnc(NS(=O)(=O)c2ccc(C)cc2)c1	0
N#C/C(=C1/SC=C(c2ccc(-c3ccccc3)cc2)N1c1ccccc1)c1nc2ccccc2[nH]1	0
O=C(Nc1ccc(OCc2ccccc2)cc1)Oc1ccccc1N1CCCCC1	4.8
CCOC(=O)Cc1csc(NS(=O)(=O)c2ccc(F)cc2F)n1	0
O=C1Nc2ccccc2C1Cc1ccc(Cl)cc1 (stereo not given)	0
Cc1occc1-c1nnc2n1N=C(c1ccc(Cl)cc1)CS2	0
Cc1ccccc1C1N=C(N)Nc2nc3ccccc3n21 (stereo not given)	0
O=[N+]([O-])c1ccc(CO/N=C(/c2ccc(Cl)cc2)C2CC2)cc1	0
COc1cccc2c(Nc3ccc(O)cc3)cc(C)nc12	0
SMILES	Dicer inh
Cn1c(-c2ccc(Cl)cc2)cnc1NCc1ccccc1F	3.23
CC(C)c1ccc(C2Oc3ccccc3C=C2[N+](=O)[O-])cc1 (stereo not given)	0
CC(C)(Oc1ccc(Cl)cc1)C(=O)Nc1nnc(C(C)(C)C)s1	0
N/C(Cc1ccc(-c2csnn2)cc1)=N\OC(=O)c1cccs1	0
O=C1CC(c2ccccc2)CC2=C1C(c1ccsc1)Nc1ccccc1N2 (stereo not given)	0
COc1cccc2c1OC(c1cccnc1)N1N=C(c3ccccc3O)CC21 (stereo not given)	0
Cc1ccc(S(=O)(=O)Nc2cc(S(=O)(=O)c3ccc(C)cc3)c(O)c3ncccc23)cc1	0
CCOC(=O)C(=CNc1ccccc1SCCC#N)C(=O)OCC	0
CCCCCOC(=O)C1=C(C)NC2=C(C(=O)CC(C)(C)C2)C1c1ccncc1 (stereo not given)	0
CC1CN(c2ncnc3ccsc23)CC(C)O1 (stereo not given)	0
O=c1oc(-c2ccccc2)nc2sc3c(c12)CCCC3	0
CCS(=O)(=O)N1CCN(Cc2cc(Br)ccc2O)CC1	4.87
COc1ccccc1NS(=O)(=O)c1sc2ccc(Cl)cc2c1C	3.28
C=CCSc1ncnc2c1sc1nc(C)cc(C)c12	3.1
CC1=CC(C)(C)N(C(=O)NC2CCCCC2)c2ccccc21	0
CCOc1ccc(C(Nc2cc(C)ccn2)c2ccc3cccnc3c2O)cc1OC (stereo not given)	5.23
CC(C)n1cc(/C(N)=N/OC(=O)c2cccs2)c(=O)n(Cc2ccccc2)c1=O	0
Nc1ccc(Oc2ccc3nc(-c4ccc(N)cc4)[nH]c3c2)cc1	0
O=C1C2C3C=CC(CC3)C2C(=O)N1c1cccc(Cl)c1 (stereo not given)	3.34
Cc1cccc(Cn2c(=O)oc3ccc(C)cc32)c1	0
O=c1[nH]c(CN2CCOCC2)nc2ccccc12	6.86
Cc1sc(NC(=O)C(C)C)c(C(=O)O)c1C	0
Cc1cccc(Cn2nc(C(C)(C)C)cc2C(=O)NNC(=S)NC2CCCCC2)c1	0
CCOc1cc(C(Nc2cc(C)ccn2)c2ccc3cccnc3c2O)ccc1O (stereo not given)	14
O=C(O)C1(c2ccc3c(c2)OCCO3)CCCC1	0
SMILES	Dicer inh
C/C(=N\OC(=O)c1ccc(Cl)cc1)c1cnn(-c2cc(C(F)(F)F)cc(C)n2)c1C	0
CCCCCCSC1=C(C#N)C(c2ccccc2Cl)CC(=O)N1 (stereo not given)	0
O=C(O)c1cccc(-c2ccc(CO)o2)c1	0
Cc1ccc(CNC(=S)N(C)C)cc1	0
CCc1cccc(CC)c1NC(=O)C(Cl)Cl	0
Cc1cc2n(n1)C(c1ccc(O)cc1)Nc1c(C)cccc1-2 (stereo not given)	4.8
CCOC(=O)c1c(C)nn(-c2ncccc2NC(=O)Nc2cccc3ccccc23)c1C	0
NC(=S)N/N=C1\CCc2ccccc21	0
O=c1nc(Nc2ccc(OC(F)(F)F)cc2)c2ccccc2o1	0
Cc1ccc(S(=O)(=O)NC(C)c2ccccc2)cc1-c1nnc2c3ccccc3c(C)nn12 (stereo not given)	0
CC(C)(C)c1ccc(-c2nnc(SCC3CC3)n2-c2ccc3c(c2)OCO3)cc1	0
Nc1nnc(SCC(=O)n2c3ccccc3c3ccccc32)s1	0
O=[N+]([O-])C1=Cc2cc(Cl)cc(Cl)c2OC1c1ccc(F)cc1 (stereo not given)	5.21
CSCCC(NCc1ccccc1O)C(=O)O (stereo not given)	0
CCOC(=O)Cn1cc(C#N)c(=O)[nH]c1=O	0
CCOC(=O)N/N=C(\CC)c1ccc(-c2ccccc2F)cc1	0
CCCCOc1cccc(C2c3c(oc4ccccc4c3=O)C(=O)N2c2ccccn2)c1 (stereo not given)	3.24
O=C1OC(c2ccccc2)=N/C1=C\c1cccc([N+](=O)[O-])c1	0
Cc1ccc(-n2c(=O)[nH]c3sc(-c4ccccc4)cc3c2=O)cc1	3.2
COC(=O)c1ccc2nsnc2c1	3.8
COc1cccc(C2c3c(oc4ccccc4c3=O)C(=O)N2c2nncs2)c1 (stereo not given)	0
CCSc1nnc2nc3c4ccccc4c4ccccc4c3nn12	0
O=C(Nc1ccccc1)c1ccc2ccccc2c1O	0
O=C1CSc2ccc(C(F)(F)F)cc2N1Cc1c(Cl)cccc1Cl	0
Cc1ccc(C(=O)C2CCN(C(=S)Nc3ccc(Br)cc3C)CC2)cc1	0
N#Cc1c(SCC(=O)c2ccccc2)nc2c(c1-c1cccs1)CCCC2	0
O=C(CC1(O)C(=O)Nc2ccc(Cl)cc21)c1cccc2ccccc12 (stereo not given)	0
COc1ccc(OC)c(C(=O)CC2(O)C(=O)N(C(C)C)c3ccccc32)c1 (stereo not given)	0
Cc1cc2n(n1)C(c1ccc(O)cc1O)Nc1c(C)cccc1-2 (stereo not given)	0
